# Where a chain is given by its changes, count along the chain named.
# What was measured:
# Test in all cases: PBM; 200 nM protein, PBS
# Settings in all cases: dsDNA, one strand shown
# [1] = target: T1, NKX2-6 (Homo sapiens, UniProt A6NCS4 118-204)
# T1 sequence: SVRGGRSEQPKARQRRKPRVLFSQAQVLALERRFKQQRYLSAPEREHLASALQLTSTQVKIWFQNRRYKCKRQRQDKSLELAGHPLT
# [2] = target: T2, NKX2-6 (Homo sapiens, UniProt A6NCS4 118-204, F151L)
# T2 sequence: T1 sequence with F34L
# [3] = target: PITX2 (Homo sapiens, UniProt Q99697 72-157)
# [4] = target: NKX3-2 (Homo sapiens, UniProt P78367 192-278, P234S)
# [5] = target: NKX3-2 (Homo sapiens, UniProt P78367 192-278)
# [6] = target: T3, PAX4 (Homo sapiens, UniProt O43316 9-242, R200Q)
# T3 sequence: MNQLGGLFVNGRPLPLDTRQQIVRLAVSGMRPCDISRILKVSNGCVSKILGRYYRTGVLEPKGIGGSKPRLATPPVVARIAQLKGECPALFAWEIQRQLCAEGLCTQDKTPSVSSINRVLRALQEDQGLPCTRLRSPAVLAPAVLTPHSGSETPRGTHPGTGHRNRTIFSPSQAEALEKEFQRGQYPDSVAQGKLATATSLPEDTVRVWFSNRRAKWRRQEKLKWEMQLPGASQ
# [7] = target: T4, PAX4 (Homo sapiens, UniProt O43316 9-242, F177Y)
# T4 sequence: T3 sequence with F169Y, Q192R
# [8] = target: T5, PAX4 (Homo sapiens, UniProt O43316 9-242, R227W)
# T5 sequence: T3 sequence with Q192R, R219W
# NKX3-2 (Homo sapiens, UniProt P78367 192-278, P234S), sequence (P78367 192-278 P234S): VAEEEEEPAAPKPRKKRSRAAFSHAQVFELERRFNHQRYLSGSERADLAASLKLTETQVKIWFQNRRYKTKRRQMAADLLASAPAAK
# NKX3-2 (Homo sapiens, UniProt P78367 192-278), sequence (P78367 192-278): as the sequence (P78367 192-278 P234S) above, with S43P counted along it
sequence,measurement,setting,value
TAAGAAGA,binding signal,[1],"11.5 upbm affinity estimate (log intensity, higher = more binding, comparable within an allelic series)"
same,binding signal,[2],"9.88 upbm affinity estimate (log intensity, higher = more binding, comparable within an allelic series)"
ATCACTCA,binding signal,[1],"12.1 upbm affinity estimate (log intensity, higher = more binding, comparable within an allelic series)"
same,binding signal,[2],"9.9 upbm affinity estimate (log intensity, higher = more binding, comparable within an allelic series)"
CGGGACGC,binding signal,[1],"9.53 upbm affinity estimate (log intensity, higher = more binding, comparable within an allelic series)"
same,binding signal,[2],"9.25 upbm affinity estimate (log intensity, higher = more binding, comparable within an allelic series)"
GCGACAGC,binding signal,[1],"9.46 upbm affinity estimate (log intensity, higher = more binding, comparable within an allelic series)"
same,binding signal,[2],"9.41 upbm affinity estimate (log intensity, higher = more binding, comparable within an allelic series)"
CGGTGGCC,binding signal,[1],"9.03 upbm affinity estimate (log intensity, higher = more binding, comparable within an allelic series)"
same,binding signal,[2],"9.22 upbm affinity estimate (log intensity, higher = more binding, comparable within an allelic series)"
CACTCTGG,binding signal,[1],"11.6 upbm affinity estimate (log intensity, higher = more binding, comparable within an allelic series)"
same,binding signal,[2],"9.66 upbm affinity estimate (log intensity, higher = more binding, comparable within an allelic series)"
GATACTTA,binding signal,[1],"13.3 upbm affinity estimate (log intensity, higher = more binding, comparable within an allelic series)"
same,binding signal,[2],"10.5 upbm affinity estimate (log intensity, higher = more binding, comparable within an allelic series)"
GCAGTCCC,binding signal,[1],"9.36 upbm affinity estimate (log intensity, higher = more binding, comparable within an allelic series)"
same,binding signal,[2],"9.32 upbm affinity estimate (log intensity, higher = more binding, comparable within an allelic series)"
CTTAAGGC,binding signal,[1],"11.5 upbm affinity estimate (log intensity, higher = more binding, comparable within an allelic series)"
same,binding signal,[2],"9.76 upbm affinity estimate (log intensity, higher = more binding, comparable within an allelic series)"
GGTGCGAC,binding signal,[1],"9.44 upbm affinity estimate (log intensity, higher = more binding, comparable within an allelic series)"
same,binding signal,[2],"9.43 upbm affinity estimate (log intensity, higher = more binding, comparable within an allelic series)"
CGTCCGTA,binding signal,[1],"9.42 upbm affinity estimate (log intensity, higher = more binding, comparable within an allelic series)"
same,binding signal,[2],"9.44 upbm affinity estimate (log intensity, higher = more binding, comparable within an allelic series)"
ACGCATCC,binding signal,[1],"9.51 upbm affinity estimate (log intensity, higher = more binding, comparable within an allelic series)"
same,binding signal,[2],"9.35 upbm affinity estimate (log intensity, higher = more binding, comparable within an allelic series)"
CACGGGTC,binding signal,[1],"9.25 upbm affinity estimate (log intensity, higher = more binding, comparable within an allelic series)"
same,binding signal,[2],"9.31 upbm affinity estimate (log intensity, higher = more binding, comparable within an allelic series)"
CACCGCGC,binding signal,[1],"8.99 upbm affinity estimate (log intensity, higher = more binding, comparable within an allelic series)"
same,binding signal,[2],"9.25 upbm affinity estimate (log intensity, higher = more binding, comparable within an allelic series)"
GGCCCGTA,binding signal,[1],"9.15 upbm affinity estimate (log intensity, higher = more binding, comparable within an allelic series)"
same,binding signal,[2],"9.45 upbm affinity estimate (log intensity, higher = more binding, comparable within an allelic series)"
TGGTACCA,binding signal,[1],"9.64 upbm affinity estimate (log intensity, higher = more binding, comparable within an allelic series)"
same,binding signal,[2],"9.28 upbm affinity estimate (log intensity, higher = more binding, comparable within an allelic series)"
ATGCCCTG,binding signal,[1],"9.6 upbm affinity estimate (log intensity, higher = more binding, comparable within an allelic series)"
same,binding signal,[2],"9.34 upbm affinity estimate (log intensity, higher = more binding, comparable within an allelic series)"
ATCTTCAC,binding signal,[1],"11.1 upbm affinity estimate (log intensity, higher = more binding, comparable within an allelic series)"
same,binding signal,[2],"9.83 upbm affinity estimate (log intensity, higher = more binding, comparable within an allelic series)"
CGGGGGCC,binding signal,[1],"9.04 upbm affinity estimate (log intensity, higher = more binding, comparable within an allelic series)"
same,binding signal,[2],"9.04 upbm affinity estimate (log intensity, higher = more binding, comparable within an allelic series)"
AAGTCATT,binding signal,[1],"11.3 upbm affinity estimate (log intensity, higher = more binding, comparable within an allelic series)"
same,binding signal,[2],"9.8 upbm affinity estimate (log intensity, higher = more binding, comparable within an allelic series)"
ATCCGCAG,binding signal,[1],"9.55 upbm affinity estimate (log intensity, higher = more binding, comparable within an allelic series)"
same,binding signal,[2],"9.47 upbm affinity estimate (log intensity, higher = more binding, comparable within an allelic series)"
CCAGAATC,binding signal,[1],"9.71 upbm affinity estimate (log intensity, higher = more binding, comparable within an allelic series)"
same,binding signal,[2],"9.51 upbm affinity estimate (log intensity, higher = more binding, comparable within an allelic series)"
ACCTCTCA,binding signal,[1],"12 upbm affinity estimate (log intensity, higher = more binding, comparable within an allelic series)"
same,binding signal,[2],"9.82 upbm affinity estimate (log intensity, higher = more binding, comparable within an allelic series)"
GCCGGATA,binding signal,[3],"9.58 upbm affinity estimate (log intensity, higher = more binding, comparable within an allelic series)"
CCCGCGTC,binding signal,[1],"9.23 upbm affinity estimate (log intensity, higher = more binding, comparable within an allelic series)"
same,binding signal,[2],"9.39 upbm affinity estimate (log intensity, higher = more binding, comparable within an allelic series)"
CGCGGACG,binding signal,[1],"9.09 upbm affinity estimate (log intensity, higher = more binding, comparable within an allelic series)"
same,binding signal,[2],"9.22 upbm affinity estimate (log intensity, higher = more binding, comparable within an allelic series)"
AGTTGCTG,binding signal,[1],"9.45 upbm affinity estimate (log intensity, higher = more binding, comparable within an allelic series)"
same,binding signal,[2],"9.39 upbm affinity estimate (log intensity, higher = more binding, comparable within an allelic series)"
same,binding signal,[4],"10.7 upbm affinity estimate (log intensity, higher = more binding, comparable within an allelic series)"
same,binding signal,[5],"10.6 upbm affinity estimate (log intensity, higher = more binding, comparable within an allelic series)"
CGTTTGCC,binding signal,[1],"9.35 upbm affinity estimate (log intensity, higher = more binding, comparable within an allelic series)"
same,binding signal,[2],"9.53 upbm affinity estimate (log intensity, higher = more binding, comparable within an allelic series)"
GAAATTAA,binding signal,[6],"11.9 upbm affinity estimate (log intensity, higher = more binding, comparable within an allelic series)"
same,binding signal,[7],"10.9 upbm affinity estimate (log intensity, higher = more binding, comparable within an allelic series)"
same,binding signal,[8],"10.9 upbm affinity estimate (log intensity, higher = more binding, comparable within an allelic series)"
CCGGGTCC,binding signal,[1],"9.7 upbm affinity estimate (log intensity, higher = more binding, comparable within an allelic series)"
same,binding signal,[2],"9.17 upbm affinity estimate (log intensity, higher = more binding, comparable within an allelic series)"
CTCTCATC,binding signal,[1],"11.6 upbm affinity estimate (log intensity, higher = more binding, comparable within an allelic series)"
same,binding signal,[2],"9.79 upbm affinity estimate (log intensity, higher = more binding, comparable within an allelic series)"
same,binding signal,[4],"11.7 upbm affinity estimate (log intensity, higher = more binding, comparable within an allelic series)"
same,binding signal,[5],"11.9 upbm affinity estimate (log intensity, higher = more binding, comparable within an allelic series)"

# Reference: article PMC11006913
